# In PubChem BioAssay (NCATS):
# Inconclusive results are not listed. Activity calls are given as the source filed them. Unless noted, the rule behind the calls is not given here.
# What was measured:
# [1] = qHTS profiling of the MIPE4 collection as inhibitors of Plasmodium falciparum (3D7) proliferation (AID 743344);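 note: scaled between DMSO vehicle wells and 0.29 µM artemisinin as full inhibition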; settings: P. falciparum 3D7 in erythrocytes, SYBR Green DNA fluorescence, 72 h; at 28.5 µM unless noted
# How it was run: (§1)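 Erythrocytes infected with P. falciparum (0.3% parasitemia, 2.5% hematocrit) incubated with compounds 72 h at 37 C, 5% CO2. Lysis with saponin/Triton buffer containing SYBR Green I, overnight at room temperature in the dark; DNA fluorescence (485/535 nm) normalised to 0.29 uM artemisinin and DMSO.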
# [2] = qHTS profiling of the MIPE4 collection as inhibitors of Plasmodium falciparum (DD2) proliferation (Rep 2) (AID 743346); settings: P. falciparum Dd2 in erythrocytes, SYBR Green DNA, 72 h; at 28.5 µM unless noted
# How it was run: as §1
# [3] = qHTS profiling of the MIPE4 collection as inhibitors of Plasmodium falciparum (HB3) proliferation (AID 743347);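 note: plate controls were DMSO vehicle wells for no effect and artemisinin wells for full effect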; settings: P. falciparum HB3 in erythrocytes, SYBR Green DNA, 72 h; at 28.5 µM unless noted
# How it was run: as §1
# [4] = High-throughput drug toxicity screening in the BPDCN cell line Gen2.2 (AID 1224824); settings: Gen2.2 BPDCN cells; at 45.8 µM (top of the series) unless noted;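 note: cells exposed to compounds for 48 h before reading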
# How it was run: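 Seed 500 exponentially growing Gen2.2 cells/well; add compounds by pin tool; incubate 48 h, 37 °C, 5% CO2; add CellTiter-Glo, 15 min RT; read luminescence. % activity vs DMSO (100%) and bortezomib (0%).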
# [5] = High-throughput drug toxicity screening in the BPDCN cell line Cal-1 (AID 1224825); settings: Cal-1 BPDCN cell viability, qHTS; at 45.8 µM (top of the series) unless noted
# How it was run: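 Exponentially growing Cal-1 cells, 500 per well in phenol red-free RPMI with 10% FBS, were exposed to compounds for 48 h at 37 °C, 5% CO2. Viability was read by CellTiter-Glo luminescence and normalised to DMSO (100%) and 9.2 uM bortezomib (0%).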
# [6] = qHTS assay for measurement of the activity of small molecule inhibitors on Zika virus induced Caspase-3 activity in human iPSC derived neural progenitor cells (hNPCs) (AID 1224857; active = well fitted curve in the direction sought with a large enough effect; an effect the other way counts as inactive or inconclusive; note: nearly all actives have a fitted effect of over 65% in size; note: potency is the fitted concentration of half-maximal effect)
# How it was run: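 Percent inhibition of virus-induced caspase-3/7 luminescence (Caspase-Glo), scaled between uninfected cells and Zika-infected cells. hNPCs received compound 1 hr before ZIKV at 2 FFU/cell, with 6 hours infection at 37 C.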
# [7] = qHTS assay for measurement of the activity of small molecule inhibitors on Zika virus induced Caspase-3 activity in human astrocytoma cells (AID 1224859; active = well fitted curve in the direction sought with a large enough effect; an effect the other way counts as inactive or inconclusive;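 note: plate controls were ZIKV-infected untreated cells for no effect and uninfected cells for full effect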)
# How it was run: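 Luminescent caspase-3/7 read-out (30 min reagent, room temperature) in human SNB-19 cells infected 6 h with ZIKV (2 FFU/cell) after 1 h compound pre-incubation; Data were normalised to uninfected and infected wells.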
# [8] = qHTS Screen of the MIPE 4.0 Collection Against Ewings Sarcoma (RDES) (AID 1259252; active = well fitted curve in the direction sought with a large enough effect; an effect the other way counts as inactive or inconclusive; note: nearly all actives have a fitted effect of over 35% in size; note: potency is the fitted concentration of half-maximal effect)
# How it was run: (§2)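 Measured: ATP luminescence (CellTiter-Glo) 10 min after reagent addition, following 48 h drug treatment. Relative luciferase units converted to percent activity, with no-cell wells as full and DMSO wells as zero inhibition.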
# [9] = qHTS Screen of the MIPE 4.0 Collection Against Ewings Sarcoma (EW8) (AID 1259255; active = well fitted curve in the direction sought with a large enough effect; an effect the other way counts as inactive or inconclusive; note: nearly all actives have a fitted effect of over 35% in size; note: potency is the fitted concentration of half-maximal effect;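 for viability: 100% = DMSO-treated cells and 0% = medium-only wells without cells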)
# How it was run: as §2
# [10] = qHTS Screen of the MIPE 4.0 Collection Against Ewings Sarcoma (TC32) (AID 1259256; active = well fitted curve in the direction sought with a large enough effect; an effect the other way counts as inactive or inconclusive; note: nearly all actives have a fitted effect of over 45% in size; note: potency is the fitted concentration of half-maximal effect)
# How it was run: as §2
# [11] = qHTS profiling of the MIPE4 collection as inhibitors of Plasmodium falciparum (DD2) proliferation (AID 743345); settings: P. falciparum Dd2 in erythrocytes, SYBR Green DNA, 72 h; at 28.5 µM unless noted
# How it was run: as §1
# [12] = qHTS profiling for inhibitors of Plasmodium falciparum (DD2) proliferation (AID 743323); settings: lower = more inhibition; at 28.7 µM (top of the series) unless noted
# How it was run: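 1536-well qHTS; infected RBCs 0.3% parasitemia/2.5% Hct final; cpd 72 h 37 C 5% CO2; lysis buffer + SYBR Green I, o/n RT dark; FI 485/535; norm. to 0.29 uM artemisinin and DMSO, plate-stack corrected.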
# [13] = qHTS profiling for inhibitors of Plasmodium falciparum (HB3) proliferation (AID 743324; active = well fitted curve in the direction sought with a large enough effect; an effect the other way counts as inactive or inconclusive;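 note: 100% = DMSO vehicle wells and 0% = artemisinin-treated control wells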); settings: Plasmodium falciparum HB3 blood-stage proliferation; at 28.7 µM (top of the series) unless noted
# How it was run: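 P. falciparum HB3 grown in erythrocytes (0.3% parasitemia, 2.5% hematocrit final) with compound for 72 h at 37 C, 5% CO2. Parasite DNA detected by SYBR Green after saponin/triton lysis overnight; normalized to 0.29 uM artemisinin and DMSO.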
# [14] = Identifying Small Molecule Inhibitors of Pancreatic Cancer Stem Cells (A2780, Spheroid) (AID 1259357; active = well fitted curve in the direction sought with a large enough effect; an effect the other way counts as inactive or inconclusive;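 note: spheroids pre-formed over 14 days in stem cell medium on hydrogel; compound exposure lasted 48 h before the ATP luminescence read; 100% = DMSO treated cells and 0% = wells without cells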); settings: Potency: A2780 spheroid viability
# How it was run: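 Pre-formed 14-day tumor spheroids or adherent cells dosed and incubated 48 h, 37C, 5% CO2. Viability assessed by CellTiter-Glo.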
# [15] = qHTS assay to identify small molecule inhibitors of chordoma cells - UCH-1 (AID 1259355; active = well fitted curve in the direction sought with a large enough effect; an effect the other way counts as inactive or inconclusive; note: % is set by controls: 0 for no effect and ±100 for the full control effect; nearly all actives have a fitted effect of over 55% in size)
# How it was run: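 Luminescent ATP read-out (CellTiter-Glo, 30min at room temperature) measured viability of UCH-1 cells exposed for 48hr to test drugs at 15 concentrations, co-dosed with a five-agent combination of auranofin, camptothecin, doxorubicin, rubitecan and topotecan.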
# [16] = qHTS assay to identify small molecule inhibitors of chordoma cells - UCH-2 (AID 1259356; active = well fitted curve in the direction sought with a large enough effect; an effect the other way counts as inactive or inconclusive; note: % is set by controls: 0 for no effect and ±100 for the full control effect)
Structure (SMILES),"parasite growth, % of DMSO control [1] [%]","parasite growth, % of control (lower = inhibition) [2] [%]","growth, % of control [3] [%]","cell viability, % of control (lower = more cytotoxic) [4] [%]",viability (% of control) [5] [%],Potency [6],Potency [7],Potency [8],Potency [9],Potency [10],"parasite growth remaining, % of DMSO control (lower = more inhibition) [11] [%]","activity, percent of control [12] [%]","remaining proliferation (% of control), lower = more inhibition [13] [%]",Potency [14],outcome [15],outcome [16]
Cc1ccccc1C(C(=O)NC1CCCCC1)N(C(=O)CNc1ccc(C#N)cc1)c1cccc(F)c1 (centres undefined),145,75.5,530,161,128,inactive,inactive,inactive,inactive,inactive,,,,,,
O=[N+]([O-])c1ccc(Nc2ccccc2-c2ccccc2)c2nonc12,33.4,46.7,75.1,145,88.7,inactive,inactive,inactive,inactive,inactive,83.4,,,,,
COc1cc(N2CCN(C)CC2)ccc1Nc1nc(N)c(C(=O)c2c(Cl)cccc2Cl)s1,20.2,14.6,21.1,72.5,49.7,inactive,inactive,13.2 µM (active),16.6 µM (active),10.5 µM (active),8.77,,,,,
O=C1C(CCC(O)c2ccc(F)cc2)C(c2ccc(O)cc2)N1c1ccc(F)cc1 (centres undefined),33.5,36.6,33.2,88.9,93.3,inactive,inactive,inactive,,inactive,77,83.7,64.8,inactive,,
N#CC(c1ccc(Cl)cc1)c1c(Cl)cc(-n2ncc(=O)[nH]c2=O)cc1Cl (centres undefined),19.5,10.2,7.09,69.2,12.7,inactive,inactive,26.4 µM (active),,inactive,10.7,,,,inactive,inactive
CN(C)c1nc(Cc2ccc(NC(=O)c3ccc(C(F)(F)F)cc3)cc2)nc(N(C)C)c1CC(=O)O,88.9,75.7,95.1,204,132,inactive,inactive,inactive,inactive,inactive,90.9,,,,,
Nc1nc(Cl)nc2c1ncn2[C@@H]1O[C@H](CO)[C@@H](O)[C@H]1F,81.5,63.9,96.1,159,13.2,inactive,inactive,inactive,inactive,inactive,97.5,,,,,
CCOC(=O)N1c2ccc(C(F)(F)F)cc2[C@@H](N(Cc2cc(C(F)(F)F)cc(C(F)(F)F)c2)C(=O)OC)C[C@H]1CC,6.27,14.4,3.55,115,91.9,inactive,inactive,23.5 µM (active),20.9 µM (active),,,,,,,
C[C@@H]1CC=CC=CC=CC=C[C@@H](O[C@@H]2O[C@H](C)[C@@H](O)[C@H](N)[C@H]2O)C[C@@H]2O[C@](O)(C[C@@H](O)C[C@@H]3O[C@@H]3C=CC(=O)O1)C[C@H](O)[C@@H]2C(=O)O,46.3,59,52.6,186,110,inactive,inactive,7.43 µM (active),11.8 µM (active),14.8 µM (active),67,,,,,
CN(C)c1ccccc1CN1CCCN(Cc2ccccc2N(C)C)C1c1ccncc1,17.2,11.1,12.9,13.5,29.7,inactive,inactive,20.9 µM (active),18.7 µM (active),,9.84,,,,,
CCC(c1ccc(O)cc1)C(CC)c1ccc(O)cc1 (centres undefined),84.9,75,106,149,104,inactive,inactive,0.743 µM (active),1.87 µM (active),1.48 µM (active),90,,,,,
COc1ccc2ccc(=O)oc2c1CC=C(C)C,94.2,73.4,80.3,124,97.4,inactive,inactive,23.5 µM (active),7.43 µM (active),inactive,15.6,,,,,
Clc1ccc(C2(c3ccc(-c4cn[nH]c4)cc3)CCNCC2)cc1,4.5,12.8,4.19,16.8,10.8,inactive,inactive,14.8 µM (active),23.5 µM (active),20.9 µM (active),9.74,,,,,
Cc1cn([C@@H]2C[C@@H](O)[C@H](CO)O2)c(=O)[nH]c1=O,,,,159,69.5,inactive,inactive,inactive,,inactive,,,,,,
CCCCC[C@H](O)C=C[C@H]1[C@H](O)CC(=O)[C@H]1CCCCCCC(=O)O,71.4,71.7,103,64.6,93.2,inactive,inactive,inactive,inactive,,133,,,,,
O[C@@H](COc1cccc2ncccc12)CN1CCN(C2c3ccccc3[C@@H]3[C@H](c4ccccc42)C3(F)F)CC1 (some centres undefined),47.1,54.1,63.5,4.83,6.33,26.4 µM (active),inactive,20.9 µM (active),23.5 µM (active),,65.6,,,,,
O=C(c1ccc(F)c(F)c1Nc1ccc(I)cc1F)N1CC(O)([C@H]2CCCCN2)C1,11,20.2,4.74,3.78,2.16,inactive,inactive,26.4 µM (active),23.5 µM (active),20.9 µM (active),11.1,,,,,
